Measured values published in PubChem BioAssay.
Activity calls are given as the source filed them.

Experiments:
Albumin (Bos taurus) = Albumin (Bos taurus) (UniProt P02769); assay: bovine serum albumin binders on microarray, profiling panel, artefact control for SMM control protein annotation, biochemical, small-molecule microarray, Alexa647 label, 635/667 nm fluorescence (AID 1118); settings: BSA-A647 binding, fluorescence 635 nm, higher = more signal;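 also: score merges 667 nm emission intensity and signal-to-noise per printed compound spot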
[1] = small-molecule microarray binders of probe aXIP, primary screen, biochemical, NeuroSMM set, 635/667 nm fluorescence (AID 1119); settings: higher = more signal, called active from +8 up or from −8 down;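 also: probe is the protein aXip251-270 applied at 1 µg/mL to compound-printed slides; binding of probe to printed compounds measured as 667 nm fluorescence plus signal to noise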
[2] = small-molecule binders of probe aNOTCH3, primary screen, biochemical, small-molecule microarray, 635/667 nm fluorescence (AID 1120); settings: higher = more signal;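 also: probe is a biotin-tagged antibody raised against NOTCH3 rather than NOTCH3 protein; score merges spot fluorescence near 667 nm with spot signal to noise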
[3] = small-molecule binders of probe aNOTCH2, primary screen, biochemical, small-molecule microarray, 635/667 nm fluorescence (AID 1121); settings: higher = more signal;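 also: score merges feature fluorescence read at 667 nm with its signal to noise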
[4] = target: Carbonic anhydrase 2 (Homo sapiens) (UniProt P00918); assay: CAII small-molecule binders, profiling panel, biochemical, small-molecule microarray, Alexa647-labelled CAII (AID 1122); settings: CAII-A647 binding fluorescence, higher = more signal
[5] = COS7 lysate on small-molecule microarray, probe aHis, 635 nm (AID 1123); settings: COS7 cell lysate, fluorescence, higher = more signal;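 also: z-score combines 667nm fluorescence intensity with signal-to-noise per printed compound spot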
[6] = compound binding in COS7 lysate, probe aLAP1, primary screen, cell lysate, small-molecule microarray (AID 1124); settings: probe aLAP1, fluorescence, higher = more signal;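 also: lysate comes from COS7 cells expressing LAP1 and is applied at 0.3 µg/mL; score merges spot fluorescence near 667 nm with signal-to-noise over triplicate slides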
Sam68 (KHDRBS1) = assay: Sam68 small-molecule binders, primary screen, biochemical, small-molecule microarray, 635 nm fluorescence (AID 1125); settings: small-molecule microarray binding, higher = more signal;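 also: score merges 667 nm channel intensity with signal to noise over triplicate slides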
[7] = tested on: Chordin-like protein 2 (CHRDL2); assay: CHRDL2 small-molecule binders, primary screen, biochemical, small-molecule microarray, 635 nm fluorescence (AID 1126); settings: small-molecule microarray binding, fluorescence 635 nm; higher = more signal;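 also: printed compound slides probed with Chrdl2 protein at 4 µg/mL for 1 h at 4 C; score merges 667 nm emission intensity with signal to noise over three replicate slides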
[8] = target: Concanavalin-A (Canavalia ensiformis) (UniProt P02866); assay: ConA small-molecule binders, primary screen, artefact control for SMM control protein annotation, biochemical, small-molecule microarray, Alexa647 label, 635 nm (AID 1127); settings: ConA-A647 binding fluorescence, higher = more signal;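 also: z combines 667 nm emission intensity with signal-to-noise across three replicate slides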
[9] = anti-His antibody binders, primary screen, artefact control for SMM control protein annotation, biochemical, small-molecule microarray, 635 nm fluorescence (AID 1128); settings: anti-His Alexa647 antibody binding, higher = more signal;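 also: score merges feature fluorescence with signal-to-noise for each printed compound spot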
[10] = tested on: Human papillomavirus type 1a E7 protein (residues 1-88); assay: HPV1a E7 small-molecule binders, primary screen, biochemical, small-molecule microarray, residues 1-88, 635 nm (AID 1129); settings: small-molecule microarray binding, fluorescence 635 nm; higher = more signal
[11] = target: Focal adhesion kinase 1 (Homo sapiens) (UniProt Q05397); assay: small-molecule microarray binders of FAK, primary screen, biochemical, 635/667 nm fluorescence, BSA, DTT (AID 1130); settings: PTK2 binding, 635 nm fluorescence, higher = more signal;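 also: composite of spot emission at 667 nm and signal to noise over triplicate slides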
[12] = tested on: Fibrinogen (Alexa647-labelled); assay: fibrinogen binders on compound microarrays, profiling panel, artefact control for SMM control-protein annotation, biochemical, small-molecule microarray, 635/667 nm fluorescence (AID 1131); settings: fibrinogen-A647 binding fluorescence, higher = more signal;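 also: z-score merges 667 nm fluorescence with per-spot signal-to-noise over triplicate slides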
[13] = target: Follistatin (Homo sapiens) (UniProt P19883); assay: follistatin binders on small-molecule microarrays, primary screen, biochemical, small-molecule microarray, 635/667 nm fluorescence (AID 1132); settings: FST binding, 635 nm fluorescence, higher = more signal
[14] = target: Fibroblast growth factor 2 (Homo sapiens) (UniProt P09038); assay: FGF2 binders on small-molecule microarrays, primary screen, biochemical, small-molecule microarray, 635/667 nm fluorescence (AID 1133); settings: small-molecule microarray binding, FGF2, fluorescence 635/667; higher = more signal
[15] = mitochondrial membrane potential change in A549 cells, profiling panel, cell-based, JC-1 fluorescence, basal, 24 h, 100 nL (AID 1138); settings: higher = more signal;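 also: A549 lung adenocarcinoma cells under basal conditions with no added stimulus; test concentration not given here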
Lefty1 = Lefty1 binders on small-molecule microarrays, primary screen, biochemical, small-molecule microarray, 635/667 nm fluorescence (AID 1139); settings: small-molecule microarray binding, fluorescence 635/667; higher = more signal
[16] = tested on: wheat germ agglutinin (Triticum aestivum), Alexa647-labelled; assay: wheat germ agglutinin binders on compound microarrays, profiling panel, artefact control for SMM control-protein annotation, biochemical, small-molecule microarray, 635/667 nm fluorescence (AID 1140); settings: WGA-A647 binding, 635 nm fluorescence, higher = more signal;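 also: score merges 667 nm feature emission with signal to noise over triplicate slides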
[17] = target: Luciferin 4-monooxygenase (Photinus pyralis) (UniProt P08659); assay: firefly luciferase enzyme inhibitors, primary screen, biochemical, luminescence, purified enzyme, 2006 set (AID 1141); settings: SteadyGlo luminescence, 30 min, higher = more signal, called active from +8 up or from −8 down;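 also: cell-free assay with purified firefly luciferase at 100 ng per well in PBS; test concentration not given here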
Chain of Luciferin 4-monooxygenase (Photinus pyralis) (P08659 whole entry, looked up): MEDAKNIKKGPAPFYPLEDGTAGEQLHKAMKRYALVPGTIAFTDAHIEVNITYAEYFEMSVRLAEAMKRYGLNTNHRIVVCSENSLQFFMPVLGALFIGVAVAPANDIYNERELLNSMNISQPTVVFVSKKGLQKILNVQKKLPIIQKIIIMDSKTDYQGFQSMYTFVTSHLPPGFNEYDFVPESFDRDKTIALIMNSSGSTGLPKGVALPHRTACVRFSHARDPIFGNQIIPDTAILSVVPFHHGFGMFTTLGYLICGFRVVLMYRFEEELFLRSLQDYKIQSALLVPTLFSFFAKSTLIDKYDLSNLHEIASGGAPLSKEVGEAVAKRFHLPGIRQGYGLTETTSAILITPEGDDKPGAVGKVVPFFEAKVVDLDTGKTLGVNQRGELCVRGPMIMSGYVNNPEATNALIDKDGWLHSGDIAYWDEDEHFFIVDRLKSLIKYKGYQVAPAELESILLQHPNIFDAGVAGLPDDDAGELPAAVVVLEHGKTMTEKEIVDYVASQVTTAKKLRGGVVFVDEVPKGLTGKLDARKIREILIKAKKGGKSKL

Chain of Albumin (Bos taurus) (P02769 whole entry, looked up): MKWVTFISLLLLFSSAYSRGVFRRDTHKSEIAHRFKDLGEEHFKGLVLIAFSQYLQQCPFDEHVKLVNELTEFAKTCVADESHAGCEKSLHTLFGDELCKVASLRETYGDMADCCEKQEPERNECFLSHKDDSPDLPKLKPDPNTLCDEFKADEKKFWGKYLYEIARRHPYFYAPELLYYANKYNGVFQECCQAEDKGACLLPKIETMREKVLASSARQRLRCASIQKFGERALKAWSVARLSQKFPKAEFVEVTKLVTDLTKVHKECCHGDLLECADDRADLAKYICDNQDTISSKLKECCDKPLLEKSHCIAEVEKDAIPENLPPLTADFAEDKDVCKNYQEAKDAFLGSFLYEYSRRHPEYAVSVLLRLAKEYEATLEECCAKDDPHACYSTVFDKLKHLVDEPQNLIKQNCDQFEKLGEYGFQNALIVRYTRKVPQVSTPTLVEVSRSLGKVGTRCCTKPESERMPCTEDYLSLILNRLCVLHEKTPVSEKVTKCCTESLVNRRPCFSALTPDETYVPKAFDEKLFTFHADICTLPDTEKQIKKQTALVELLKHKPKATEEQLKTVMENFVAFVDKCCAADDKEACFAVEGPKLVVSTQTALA
Chain of Focal adhesion kinase 1 (Homo sapiens) (Q05397 whole entry, looked up): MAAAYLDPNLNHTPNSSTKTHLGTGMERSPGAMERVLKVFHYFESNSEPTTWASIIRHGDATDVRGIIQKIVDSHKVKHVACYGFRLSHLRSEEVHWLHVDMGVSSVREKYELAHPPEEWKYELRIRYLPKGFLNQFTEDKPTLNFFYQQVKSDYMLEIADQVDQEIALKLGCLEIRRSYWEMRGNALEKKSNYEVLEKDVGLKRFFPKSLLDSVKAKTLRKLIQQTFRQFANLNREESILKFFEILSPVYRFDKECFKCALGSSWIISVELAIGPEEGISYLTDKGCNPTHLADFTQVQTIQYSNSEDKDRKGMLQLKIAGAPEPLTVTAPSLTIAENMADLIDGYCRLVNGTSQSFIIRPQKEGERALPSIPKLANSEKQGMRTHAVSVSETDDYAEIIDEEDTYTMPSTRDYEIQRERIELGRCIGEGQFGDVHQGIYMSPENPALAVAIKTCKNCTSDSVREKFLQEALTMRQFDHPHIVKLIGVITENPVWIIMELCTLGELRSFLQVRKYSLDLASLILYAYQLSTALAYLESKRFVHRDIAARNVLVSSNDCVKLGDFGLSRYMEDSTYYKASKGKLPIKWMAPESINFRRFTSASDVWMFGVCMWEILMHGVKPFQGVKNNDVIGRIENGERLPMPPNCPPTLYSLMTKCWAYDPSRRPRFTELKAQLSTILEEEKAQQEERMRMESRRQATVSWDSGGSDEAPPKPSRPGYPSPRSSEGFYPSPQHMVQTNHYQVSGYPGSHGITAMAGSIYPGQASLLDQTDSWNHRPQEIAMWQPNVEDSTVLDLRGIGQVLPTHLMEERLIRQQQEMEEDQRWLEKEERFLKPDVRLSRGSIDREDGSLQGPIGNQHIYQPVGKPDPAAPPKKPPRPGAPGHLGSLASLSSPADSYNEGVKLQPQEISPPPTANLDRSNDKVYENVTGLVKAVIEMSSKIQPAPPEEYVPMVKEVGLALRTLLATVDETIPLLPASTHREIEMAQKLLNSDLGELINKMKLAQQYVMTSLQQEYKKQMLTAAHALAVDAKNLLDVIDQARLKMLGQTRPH
Chain of Follistatin (Homo sapiens) (P19883 whole entry, looked up): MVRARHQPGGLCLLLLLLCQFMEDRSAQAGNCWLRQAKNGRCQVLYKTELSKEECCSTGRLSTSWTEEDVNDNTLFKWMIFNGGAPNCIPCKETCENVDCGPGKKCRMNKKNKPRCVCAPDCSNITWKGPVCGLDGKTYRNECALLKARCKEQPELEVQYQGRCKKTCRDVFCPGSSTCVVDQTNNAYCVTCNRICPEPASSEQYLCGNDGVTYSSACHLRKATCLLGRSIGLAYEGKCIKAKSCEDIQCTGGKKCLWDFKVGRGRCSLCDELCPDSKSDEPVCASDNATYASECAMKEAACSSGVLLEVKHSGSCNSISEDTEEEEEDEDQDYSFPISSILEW
Chain of Concanavalin-A (Canavalia ensiformis) (P02866 whole entry, looked up): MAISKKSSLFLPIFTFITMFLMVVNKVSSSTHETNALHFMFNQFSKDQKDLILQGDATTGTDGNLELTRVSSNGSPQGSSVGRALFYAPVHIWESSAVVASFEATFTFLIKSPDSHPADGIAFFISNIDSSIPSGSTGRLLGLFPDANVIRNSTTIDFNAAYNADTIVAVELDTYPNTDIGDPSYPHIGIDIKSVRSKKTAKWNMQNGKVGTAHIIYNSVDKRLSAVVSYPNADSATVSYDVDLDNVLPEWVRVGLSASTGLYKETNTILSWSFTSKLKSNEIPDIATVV
Chain of Fibroblast growth factor 2 (Homo sapiens) (P09038 whole entry, looked up): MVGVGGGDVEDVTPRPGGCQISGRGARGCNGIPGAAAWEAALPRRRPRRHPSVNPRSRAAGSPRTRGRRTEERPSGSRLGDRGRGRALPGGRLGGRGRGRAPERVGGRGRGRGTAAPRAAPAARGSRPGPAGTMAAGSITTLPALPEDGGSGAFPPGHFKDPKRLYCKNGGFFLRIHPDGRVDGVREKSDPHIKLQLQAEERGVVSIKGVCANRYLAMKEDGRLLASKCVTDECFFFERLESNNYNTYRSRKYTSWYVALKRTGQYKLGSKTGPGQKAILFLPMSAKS

Compound	composite z-score (Albumin (Bos taurus))	composite Z-score [1]	composite z-score [2]	composite z-score [3]	composite z-score [4]	composite z-score [5]	composite z-score [6]	composite z-score (Sam68 (KHDRBS1))	composite z-score [7]	composite z-score [8]	composite z-score [9]	composite z-score [10]	composite z-score [11]	composite z-score [12]	composite z-score [13]	composite z-score [14]	z-score [15]	composite z-score (Lefty1)	composite z-score [16]	z-score [17]
NC(=O)NCC#Cc1ccc2c(c1)[C@]1(C(=O)N2)[C@H](c2ccccc2OCCO)N2[C@H](c3ccccc3)[C@H](c3ccccc3)OC(=O)[C@H]2[C@@H]1C(=O)O	0.276	0.155 (inactive)	-0.245	-0.0772	0.496	0.259	0.931	0.293	-0.128	0.96	-0.241	-0.464	-0.178	0.277	0.728	0.387	-0.545	0.477	0.225	-0.521 (inactive)
CC(=O)NCCCC[C@@H]1NC(=O)[C@@H]2C[C@H](C(=O)NCCCCCN)[C@H](c3ccc(O)cc3)N2C1=O	0.0285	-0.0662 (inactive)	0.237	0.0654	0.527	1.26	1.06	1.11	0.964	0.956	0.367	1.19	0.445	0.671	1.33	1.24	-0.664	1.58	0.283	-0.399 (inactive)
COC(=O)[C@@]1(Cc2ccc(OC)cc2)[C@H]2c3cc(C(=O)N4CCCC4)n(CCc4c[nH]c5ccc(OC)cc45)c3C[C@H]2CN1C(=O)c1ccccc1	0.93	-0.453 (inactive)	0.319	0.387	0.711	2.81	0.8	1.11	-1.04	0.852	1.99	1.18	0.894	0.755	1.22	-0.904	0.675	-0.162	1.29	1.3 (inactive)
CC(C)C[C@@H]1NC(=O)[C@@H]2C[C@H](C(=O)NCCCCCCN)[C@H](c3cccc(OCCO)c3)N2C1=O	0.586	0.799 (inactive)	0.16	-0.0859	0.659	2.22	0.636	1.31	0.668	1.03	2.25	1.11	0.344	0.662	1.32	0.548	-0.645	1.51	1.1	0.459 (inactive)
CCCCC[C@H]1OC[C@@]23C=C(Br)[C@@H](CC12)[C@@]1(CO1)C3=O (stereo not given in full)	-0.677	0.39 (inactive)	-0.126	-0.0907	-0.174	-0.0346	-0.144	0.491	-0.194	-0.308	2.98	-0.327	0.215	-0.411	0.0488	-0.165	0.617	0.505	-0.407	-0.0658 (inactive)
O=C(C1N=C(c2ccc(OCCCO)cc2)N(c2ccccc2)O1)N1CCCCC1 (stereo not given)	0.909	1.91 (inactive)	0.304	0.116	0.718	2.31	0.936	1.29	0.165	1.2	1.94	1.25	0.634	1	1.05	0.423	0.924	0.168	1.31	-10.6 (active)
